These results are taken from PubChem BioAssay AID720513 (Broad Institute, 2013).

The whole screen tested about 2,100 compounds, of which about 480 (23%) were called active. About 5% were inconclusive and are not listed.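 How the source made its calls: active means fitted curve reaches 40% activation at or below the top valid concentration, in every replicate test; inconclusive means replicate tests disagree on the call; inactive means the rest, including activity in the opposite direction.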 These entries were drawn from the full list. Where a call stands in place of a potency, no number is given. Potency and affinity values are given separately.

This test in a line: activators raising PGC1a acetylation in cells, dose response, cell-based, cherry-picked samples, set 6 (AID 720513).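 Further: cells made to overexpress flag tagged PGC1a plus GCN5 acetyltransferase by viral infection.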 The note with it: U2OS PGC1a acetylation AlphaLISA, overnight, 0 = neutral, -100 = inhibitor control; series mostly up to 19.5 µM. (In general: Bead proximity is the source of the signal in Alpha formats.)
Consider `COC(=O)c1ccc(Cl)c(NC(C)=O)c1`, for which the compound was called inactive.
As to `Cc1cc(C(=O)OCC(=O)N(C)c2ccccc2)ccc1[N+](=O)[O-]`, the compound was classed as inactive.
For `CCOc1cc(CNC2CCCC2)cc(Cl)c1OCc1ccc(F)cc1`, the result was inactive.
For `O=C(C[C@H]1CC[C@@H](NS(=O)(=O)c2ccc(F)cc2)[C@H](CO)O1)N1CCN(c2ccccc2)CC1`, the result was inactive.
Consider `O=C(C[C@@H]1CC[C@@H](NS(=O)(=O)c2ccc(F)cc2)[C@H](CO)O1)N1CCN(c2ccccc2)CC1`, for which the compound was called inactive.
Then `C=CC[C@@H](CC(=O)N[C@@H](CO)Cc1ccccc1)C(=O)N[C@@H](COC(=O)[C@@H](CC=C)CC(=O)OC(C)(C)C)Cc1c[nH]c2ccccc12`, with “inactive”.
Then `COc1ccc(NC(=O)Nc2ccc3c(c2)CC(=O)N([C@H](C)CO)C[C@H](C)[C@@H](CN(C)CC2CCCCC2)O3)cc1`, with “inactive”; and `CNC(=O)COC(=O)c1cc(-c2ccco2)nc2ccccc12`, with “inactive”.
Turning to `Cc1nc(SCC(=O)OCc2ccccc2)c(C#N)c(-c2ccccc2)c1C(=O)Nc1ccccc1`, the outcome was inactive.
Take `COCC(=O)N1CC(=O)N2[C@@H](CO)[C@H](c3ccc(-c4ccncc4)cc3)[C@@H]2C1`: the outcome was inactive.
For the compound `O=C(Nc1cccc(OC(F)(F)F)c1)c1ccc(-c2cccnc2)c2ccoc12`, the outcome was inactive.
In the case of `O=C(NCc1cccc(Cl)c1)c1ccc(-n2ccnc2)c2ccoc12`, the compound was called inactive.
Regarding `CC(Oc1ccc2c3c(c(=O)oc2c1)CCC3)C(=O)N[C@@H](Cc1ccccc1)C(=O)O` (some centres not stated), the result was inactive.
In the case of `Nc1ncnc(NCc2ccc(F)cc2)c1[N+](=O)[O-]`, the call was inactive.
Consider `N#Cc1cccc(-c2ccc([C@@H]3[C@@H]4CN(S(=O)(=O)c5ccc(-c6ccccc6)cc5)C[C@H]3N4)cc2)c1`, for which the result was inactive.
Turning to `COc1cccc(-c2ccc(C3[C@@H]4CN(C(=O)C5CC5)C[C@H]3N4)cc2)c1` (some centres not stated), the result was inactive.
As to `N#Cc1ccc(-c2ccc([C@@H]3[C@@H]4CN(S(=O)(=O)c5ccc(-c6ccccc6)cc5)C[C@H]3N4)cc2)cc1`, the outcome was inactive.
In the case of `O=S(=O)(c1ccc(-c2ccccc2)cc1)N1C[C@@H]2N[C@H](C1)[C@@H]2c1ccc(-c2cccnc2)cc1`, the compound was classed as inactive.
With `COc1ccccc1-c1ccc([C@@H]2[C@@H]3CN(S(=O)(=O)c4ccc(-c5ccccc5)cc4)C[C@H]2N3)cc1` the entry was “inactive”.
Take `COc1cccc(S(=O)(=O)N2C[C@@H]3N[C@H](C2)C3c2ccc(-c3ccccc3C)cc2)c1` (some centres not stated): the compound was classed as inactive.
Then `O=C(C1CCCCC1)N1C[C@@H]2N[C@H](C1)C2c1ccc(-c2cccc(F)c2)cc1` (some centres not stated), with “inactive”; and `C[C@@H]1CN([C@H](C)CO)C(=O)c2cc(/C=C/c3ccccc3)cnc2O[C@@H]1CN(C)Cc1cccnc1`, with “inactive”.
